# Legend:
# Test in all cases: DAPPL (digital affinity profiling via proximity ligation, sequencing); 10 mM Tris-HCl pH 7.5, 50 mM NaCl, 1 mM DTT, 4% glycerol, room temperature, 30 min; GST-TFs on glutathione beads, 16-mer random dsDNA library, 0.1% formaldehyde crosslink after washing; high values mean tight binding
# FEV = target: T1, FEV (Homo sapiens, UniProt Q99581 1-238); conditions: protein: recombinant; tags: N-terminal GST; dsDNA, one strand shown
# T1 sequence: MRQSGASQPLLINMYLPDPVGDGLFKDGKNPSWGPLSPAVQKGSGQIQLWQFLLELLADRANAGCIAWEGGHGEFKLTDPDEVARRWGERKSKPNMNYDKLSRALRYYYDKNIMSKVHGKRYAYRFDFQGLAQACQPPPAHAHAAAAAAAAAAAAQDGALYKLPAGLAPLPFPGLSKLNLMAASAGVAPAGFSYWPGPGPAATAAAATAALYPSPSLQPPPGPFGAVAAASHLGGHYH
# Procedure, shortened: (§1)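 Human transcription factors fused to GST were expressed in yeast, captured on glutathione beads, given DNA barcodes and pooled with a GST-only negative control. Pools were incubated with 200 nmole of a 16-mer random double-stranded DNA library in Tris/NaCl/DTT/glycerol buffer at room temperature for 30 min. They were then washed, crosslinked with 0.1% formaldehyde, proximity-ligated (BsaI/T4 ligase, 1 h, 37 °C), PCR-amplified and sequenced on an Illumina NextSeq500. Binding signal is each 6-mer's read frequency for a factor divided by its frequency for the GST control.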
# ETV5 = ETV5 (Homo sapiens, UniProt P41161 1-510); conditions: protein: recombinant; tags: N-terminal GST; dsDNA, one strand shown
# Procedure, shortened: as §1
# HSF1 = HSF1 (Homo sapiens, UniProt Q00613 1-529); conditions: protein: recombinant; tags: N-terminal GST; chain copies: 3; dsDNA, one strand shown
# Procedure, shortened: as §1
# SPIC = target: T2, SPIC (Homo sapiens, UniProt Q8N5J4 1-248); conditions: protein: recombinant; tags: N-terminal GST; dsDNA, one strand shown
# T2 sequence: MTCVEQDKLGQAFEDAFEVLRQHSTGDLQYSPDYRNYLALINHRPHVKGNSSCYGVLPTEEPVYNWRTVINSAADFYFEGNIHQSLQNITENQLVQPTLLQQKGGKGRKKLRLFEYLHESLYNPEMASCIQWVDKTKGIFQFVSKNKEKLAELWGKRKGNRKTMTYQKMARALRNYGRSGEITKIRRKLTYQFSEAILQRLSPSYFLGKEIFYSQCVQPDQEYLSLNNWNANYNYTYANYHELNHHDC
# Procedure, shortened: as §1
# ELF4 = ELF4 (Homo sapiens, UniProt Q99607 1-663); conditions: protein: recombinant; tags: N-terminal GST; dsDNA, one strand shown
# Procedure, shortened: as §1
# ELK4 = target: T3, ELK4 (Homo sapiens, UniProt P28324-2 1-405); conditions: protein: recombinant; tags: N-terminal GST; dsDNA, one strand shown
# T3 sequence: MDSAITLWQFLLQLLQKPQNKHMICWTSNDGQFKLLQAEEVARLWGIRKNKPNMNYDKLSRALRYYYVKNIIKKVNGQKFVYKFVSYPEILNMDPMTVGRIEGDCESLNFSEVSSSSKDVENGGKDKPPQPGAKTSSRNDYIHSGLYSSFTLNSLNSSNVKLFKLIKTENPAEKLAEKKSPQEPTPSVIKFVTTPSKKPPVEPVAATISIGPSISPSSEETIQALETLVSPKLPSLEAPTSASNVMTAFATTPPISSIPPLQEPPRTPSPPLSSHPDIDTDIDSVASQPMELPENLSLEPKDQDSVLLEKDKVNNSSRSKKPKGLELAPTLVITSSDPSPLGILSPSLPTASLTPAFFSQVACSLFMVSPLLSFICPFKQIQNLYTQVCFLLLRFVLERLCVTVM
# Procedure, shortened: as §1
# ETV2 = target: T4, ETV2 (Homo sapiens, UniProt O00321 1-342); conditions: protein: recombinant; tags: N-terminal GST; dsDNA, one strand shown
# T4 sequence: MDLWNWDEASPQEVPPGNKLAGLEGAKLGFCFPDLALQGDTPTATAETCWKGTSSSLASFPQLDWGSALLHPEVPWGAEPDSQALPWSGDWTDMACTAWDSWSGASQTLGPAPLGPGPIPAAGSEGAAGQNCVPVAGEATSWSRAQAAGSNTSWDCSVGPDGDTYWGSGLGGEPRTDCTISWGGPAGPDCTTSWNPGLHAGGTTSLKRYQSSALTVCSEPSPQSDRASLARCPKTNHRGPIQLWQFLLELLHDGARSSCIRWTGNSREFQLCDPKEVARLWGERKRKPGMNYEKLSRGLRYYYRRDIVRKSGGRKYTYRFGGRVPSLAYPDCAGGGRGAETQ
# Procedure, shortened: as §1
# ELF3 = target: T5, ELF3 (Homo sapiens, UniProt P78545 1-371); conditions: protein: recombinant; tags: N-terminal GST; dsDNA, one strand shown
# T5 sequence: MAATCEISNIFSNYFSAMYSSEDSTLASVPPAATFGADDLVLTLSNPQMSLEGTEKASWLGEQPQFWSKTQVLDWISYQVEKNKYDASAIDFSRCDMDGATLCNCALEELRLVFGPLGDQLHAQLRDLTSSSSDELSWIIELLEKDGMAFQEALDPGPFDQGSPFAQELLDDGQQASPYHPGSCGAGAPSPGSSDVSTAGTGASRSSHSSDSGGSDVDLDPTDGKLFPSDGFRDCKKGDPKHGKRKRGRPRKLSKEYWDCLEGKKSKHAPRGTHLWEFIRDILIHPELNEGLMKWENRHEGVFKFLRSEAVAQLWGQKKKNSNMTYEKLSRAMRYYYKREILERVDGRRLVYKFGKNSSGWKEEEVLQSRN
# Procedure, shortened: as §1
# CRX = CRX (Homo sapiens, UniProt O43186 1-299); conditions: protein: recombinant; tags: N-terminal GST; dsDNA, one strand shown
# Procedure, shortened: as §1
# ETV1 = ETV1 (Homo sapiens, UniProt P50549 1-477); conditions: protein: recombinant; tags: N-terminal GST; dsDNA, one strand shown
# Procedure, shortened: as §1
# ERF = target: T6, ERF (Homo sapiens, UniProt P50548 1-548); conditions: protein: recombinant; tags: N-terminal GST; dsDNA, one strand shown
# T6 sequence: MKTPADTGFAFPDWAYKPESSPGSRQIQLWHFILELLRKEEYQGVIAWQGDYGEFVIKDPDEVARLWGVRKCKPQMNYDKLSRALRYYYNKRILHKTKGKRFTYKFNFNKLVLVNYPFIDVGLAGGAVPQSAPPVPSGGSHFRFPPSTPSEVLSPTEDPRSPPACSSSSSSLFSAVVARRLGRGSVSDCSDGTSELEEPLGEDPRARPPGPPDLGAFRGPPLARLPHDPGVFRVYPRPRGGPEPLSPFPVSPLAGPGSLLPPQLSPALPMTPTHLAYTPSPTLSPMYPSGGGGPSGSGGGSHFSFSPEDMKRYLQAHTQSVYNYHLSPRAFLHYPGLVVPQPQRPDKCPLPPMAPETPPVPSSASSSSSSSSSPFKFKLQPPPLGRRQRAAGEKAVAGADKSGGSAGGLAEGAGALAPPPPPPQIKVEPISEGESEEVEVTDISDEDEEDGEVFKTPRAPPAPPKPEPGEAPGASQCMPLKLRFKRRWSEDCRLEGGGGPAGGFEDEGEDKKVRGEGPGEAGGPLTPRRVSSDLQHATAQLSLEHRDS
# Procedure, shortened: as §1
# ETV3L = target: T7, ETV3L (Homo sapiens, UniProt Q6ZN32 1-361); conditions: protein: recombinant; tags: N-terminal GST; dsDNA, one strand shown
# T7 sequence: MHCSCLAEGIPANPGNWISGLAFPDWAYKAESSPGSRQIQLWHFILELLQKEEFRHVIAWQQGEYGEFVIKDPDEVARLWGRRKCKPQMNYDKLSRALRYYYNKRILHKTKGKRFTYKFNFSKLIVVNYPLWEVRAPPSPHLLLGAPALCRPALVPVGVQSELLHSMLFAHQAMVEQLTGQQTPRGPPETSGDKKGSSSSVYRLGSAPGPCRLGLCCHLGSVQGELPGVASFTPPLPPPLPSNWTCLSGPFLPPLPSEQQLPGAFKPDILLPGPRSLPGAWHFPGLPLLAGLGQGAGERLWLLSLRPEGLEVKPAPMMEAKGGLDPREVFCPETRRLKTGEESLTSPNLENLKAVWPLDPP
# Procedure, shortened: as §1
# ETS2 = target: T8, ETS2 (Homo sapiens, UniProt P15036 1-469); conditions: protein: recombinant; tags: N-terminal GST; dsDNA, one strand shown
# T8 sequence: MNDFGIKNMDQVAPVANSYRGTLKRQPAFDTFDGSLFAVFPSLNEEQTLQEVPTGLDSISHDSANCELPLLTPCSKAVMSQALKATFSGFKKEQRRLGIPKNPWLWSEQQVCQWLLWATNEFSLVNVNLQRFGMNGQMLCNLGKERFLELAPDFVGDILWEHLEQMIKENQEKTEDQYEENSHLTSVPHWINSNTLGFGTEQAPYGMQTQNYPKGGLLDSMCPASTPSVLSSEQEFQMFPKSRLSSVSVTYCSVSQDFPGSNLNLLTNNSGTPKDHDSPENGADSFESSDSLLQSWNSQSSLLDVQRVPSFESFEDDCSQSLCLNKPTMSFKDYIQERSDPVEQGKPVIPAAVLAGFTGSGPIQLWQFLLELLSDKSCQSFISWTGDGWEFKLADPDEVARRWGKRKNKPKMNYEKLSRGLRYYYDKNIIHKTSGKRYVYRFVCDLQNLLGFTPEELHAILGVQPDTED
# Procedure, shortened: as §1
# SPDEF = target: T9, SPDEF (Homo sapiens, UniProt O95238 1-335); conditions: protein: recombinant; tags: N-terminal GST; dsDNA, one strand shown
# T9 sequence: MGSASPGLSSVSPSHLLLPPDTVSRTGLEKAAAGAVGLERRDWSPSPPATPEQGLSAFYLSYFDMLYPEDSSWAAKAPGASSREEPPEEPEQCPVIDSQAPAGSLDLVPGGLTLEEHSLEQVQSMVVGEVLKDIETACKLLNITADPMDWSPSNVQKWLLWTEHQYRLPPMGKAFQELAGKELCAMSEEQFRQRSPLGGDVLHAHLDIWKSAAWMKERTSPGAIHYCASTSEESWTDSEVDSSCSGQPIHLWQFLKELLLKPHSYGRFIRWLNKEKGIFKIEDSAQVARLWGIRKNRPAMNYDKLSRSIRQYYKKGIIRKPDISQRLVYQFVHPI
# Procedure, shortened: as §1
# ETV7 = target: T10, ETV7 (Homo sapiens, UniProt Q9Y603 1-341); conditions: protein: recombinant; tags: N-terminal GST; dsDNA, one strand shown
# T10 sequence: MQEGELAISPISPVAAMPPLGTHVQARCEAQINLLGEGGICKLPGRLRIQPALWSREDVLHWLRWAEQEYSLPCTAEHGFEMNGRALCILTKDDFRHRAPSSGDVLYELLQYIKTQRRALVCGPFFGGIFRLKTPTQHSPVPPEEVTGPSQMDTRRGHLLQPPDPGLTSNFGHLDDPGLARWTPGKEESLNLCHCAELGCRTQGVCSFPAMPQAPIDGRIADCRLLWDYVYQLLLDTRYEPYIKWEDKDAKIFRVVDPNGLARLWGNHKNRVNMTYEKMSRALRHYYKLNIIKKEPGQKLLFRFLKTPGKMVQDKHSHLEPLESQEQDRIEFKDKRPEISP
# Procedure, shortened: as §1
# ELF5 = target: T11, ELF5 (Homo sapiens, UniProt Q9UKW6-2 1-255); conditions: protein: recombinant; tags: N-terminal GST; dsDNA, one strand shown
# T11 sequence: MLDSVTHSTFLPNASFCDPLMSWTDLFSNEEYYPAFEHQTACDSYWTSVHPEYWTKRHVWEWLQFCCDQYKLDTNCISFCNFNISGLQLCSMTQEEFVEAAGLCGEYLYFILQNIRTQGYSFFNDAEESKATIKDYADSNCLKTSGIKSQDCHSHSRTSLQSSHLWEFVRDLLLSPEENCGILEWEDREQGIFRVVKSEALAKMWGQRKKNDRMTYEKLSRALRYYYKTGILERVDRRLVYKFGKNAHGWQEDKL
# Procedure, shortened: as §1
# ETV3 = target: T12, ETV3 (Homo sapiens, UniProt P41162-2 1-143); conditions: protein: recombinant; tags: N-terminal GST; dsDNA, one strand shown
# T12 sequence: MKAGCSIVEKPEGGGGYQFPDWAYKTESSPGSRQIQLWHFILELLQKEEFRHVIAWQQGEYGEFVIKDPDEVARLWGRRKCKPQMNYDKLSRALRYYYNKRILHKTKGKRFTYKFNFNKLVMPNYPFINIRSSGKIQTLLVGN
# Procedure, shortened: as §1
# ETV6 = ETV6 (Homo sapiens, UniProt P41212 1-452); conditions: protein: recombinant; tags: N-terminal GST; dsDNA, one strand shown
# Procedure, shortened: as §1
# Chain of ETV5 (P41161 whole entry): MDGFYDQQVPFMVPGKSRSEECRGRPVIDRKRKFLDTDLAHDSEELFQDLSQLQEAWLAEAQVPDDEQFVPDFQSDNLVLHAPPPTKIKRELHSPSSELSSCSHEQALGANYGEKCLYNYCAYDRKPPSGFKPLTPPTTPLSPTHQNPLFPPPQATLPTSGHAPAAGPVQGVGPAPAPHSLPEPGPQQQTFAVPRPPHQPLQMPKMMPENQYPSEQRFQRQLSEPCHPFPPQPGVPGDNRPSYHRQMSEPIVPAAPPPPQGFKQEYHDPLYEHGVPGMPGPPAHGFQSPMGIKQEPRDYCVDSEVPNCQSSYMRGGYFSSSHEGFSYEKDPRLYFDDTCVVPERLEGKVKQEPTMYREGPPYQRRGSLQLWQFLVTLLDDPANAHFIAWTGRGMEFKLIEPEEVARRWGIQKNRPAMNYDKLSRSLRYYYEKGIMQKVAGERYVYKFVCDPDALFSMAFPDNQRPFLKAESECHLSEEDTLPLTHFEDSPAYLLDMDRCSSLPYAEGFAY
# Chain of ETV6 (P41212 whole entry): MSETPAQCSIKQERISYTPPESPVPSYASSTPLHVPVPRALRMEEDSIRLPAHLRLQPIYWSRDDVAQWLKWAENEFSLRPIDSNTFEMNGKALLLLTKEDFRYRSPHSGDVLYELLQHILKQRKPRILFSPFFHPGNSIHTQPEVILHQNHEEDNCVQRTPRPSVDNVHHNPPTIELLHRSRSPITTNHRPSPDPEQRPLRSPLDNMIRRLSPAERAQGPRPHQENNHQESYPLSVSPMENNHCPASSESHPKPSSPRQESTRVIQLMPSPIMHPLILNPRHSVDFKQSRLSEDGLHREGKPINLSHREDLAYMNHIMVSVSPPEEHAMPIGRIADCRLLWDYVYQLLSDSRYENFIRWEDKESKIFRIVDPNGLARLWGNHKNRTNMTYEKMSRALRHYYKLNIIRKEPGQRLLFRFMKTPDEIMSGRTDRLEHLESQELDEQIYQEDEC
# Chain of ELF4 (Q99607 whole entry): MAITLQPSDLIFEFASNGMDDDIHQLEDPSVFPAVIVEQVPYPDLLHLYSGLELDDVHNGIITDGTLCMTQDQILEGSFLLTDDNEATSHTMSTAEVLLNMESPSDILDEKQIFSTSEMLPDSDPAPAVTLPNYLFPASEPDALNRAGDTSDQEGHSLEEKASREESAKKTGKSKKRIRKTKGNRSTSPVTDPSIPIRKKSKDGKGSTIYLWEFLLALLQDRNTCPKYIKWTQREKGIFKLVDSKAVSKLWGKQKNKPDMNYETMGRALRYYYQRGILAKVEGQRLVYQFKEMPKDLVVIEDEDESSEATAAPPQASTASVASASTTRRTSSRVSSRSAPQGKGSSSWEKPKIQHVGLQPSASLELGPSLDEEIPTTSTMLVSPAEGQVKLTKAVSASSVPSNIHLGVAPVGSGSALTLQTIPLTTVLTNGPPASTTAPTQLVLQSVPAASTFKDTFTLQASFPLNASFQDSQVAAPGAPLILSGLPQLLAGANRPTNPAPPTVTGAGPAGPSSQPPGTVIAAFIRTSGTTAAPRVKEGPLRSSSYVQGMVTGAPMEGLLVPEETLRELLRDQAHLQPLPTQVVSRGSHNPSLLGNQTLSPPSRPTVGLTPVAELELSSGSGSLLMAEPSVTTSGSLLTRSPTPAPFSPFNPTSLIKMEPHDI
# Chain of CRX (O43186 whole entry): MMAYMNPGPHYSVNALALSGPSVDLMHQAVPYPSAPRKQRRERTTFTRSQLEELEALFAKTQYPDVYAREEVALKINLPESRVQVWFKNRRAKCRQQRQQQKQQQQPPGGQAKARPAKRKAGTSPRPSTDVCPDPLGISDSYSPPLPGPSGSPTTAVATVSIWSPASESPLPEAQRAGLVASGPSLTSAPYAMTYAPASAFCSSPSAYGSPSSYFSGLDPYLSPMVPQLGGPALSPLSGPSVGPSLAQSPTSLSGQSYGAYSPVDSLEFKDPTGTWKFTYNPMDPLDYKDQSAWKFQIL
# Chain of ETV1 (P50549 whole entry): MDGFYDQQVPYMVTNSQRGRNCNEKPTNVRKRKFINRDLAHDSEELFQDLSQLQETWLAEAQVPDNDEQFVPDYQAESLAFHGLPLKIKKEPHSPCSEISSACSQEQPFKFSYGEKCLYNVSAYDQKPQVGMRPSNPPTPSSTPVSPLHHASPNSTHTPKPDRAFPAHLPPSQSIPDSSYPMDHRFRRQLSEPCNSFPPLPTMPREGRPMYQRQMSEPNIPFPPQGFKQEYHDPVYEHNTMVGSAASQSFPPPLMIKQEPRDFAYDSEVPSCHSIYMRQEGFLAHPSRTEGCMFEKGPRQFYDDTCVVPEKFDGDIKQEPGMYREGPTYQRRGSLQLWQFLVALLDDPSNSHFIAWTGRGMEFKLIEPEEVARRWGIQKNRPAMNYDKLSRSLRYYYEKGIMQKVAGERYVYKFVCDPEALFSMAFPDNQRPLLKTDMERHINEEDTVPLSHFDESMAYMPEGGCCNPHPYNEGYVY
# Chain of HSF1 (Q00613 whole entry): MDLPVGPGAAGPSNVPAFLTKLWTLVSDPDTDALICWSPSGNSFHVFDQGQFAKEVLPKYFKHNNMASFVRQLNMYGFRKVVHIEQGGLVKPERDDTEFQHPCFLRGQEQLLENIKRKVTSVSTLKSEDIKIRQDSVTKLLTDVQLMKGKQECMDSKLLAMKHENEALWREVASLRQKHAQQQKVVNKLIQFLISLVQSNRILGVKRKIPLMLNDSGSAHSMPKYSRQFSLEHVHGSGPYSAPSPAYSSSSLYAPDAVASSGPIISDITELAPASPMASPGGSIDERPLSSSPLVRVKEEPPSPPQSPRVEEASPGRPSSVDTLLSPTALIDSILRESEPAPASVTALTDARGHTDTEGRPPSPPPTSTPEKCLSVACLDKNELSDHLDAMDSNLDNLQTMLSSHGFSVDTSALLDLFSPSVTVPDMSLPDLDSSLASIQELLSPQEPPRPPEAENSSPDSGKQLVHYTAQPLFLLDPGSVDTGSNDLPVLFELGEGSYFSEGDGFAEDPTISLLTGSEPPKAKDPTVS
sequence,measurement,setting,value
CAATTT,binding signal,FEV,"1.5 fold enrichment (6-mer frequency, TF over GST control)"
same,binding signal,ETV5,"1.29 fold enrichment (6-mer frequency, TF over GST control)"
same,binding signal,HSF1,"1.15 fold enrichment (6-mer frequency, TF over GST control)"
same,binding signal,SPIC,"1.26 fold enrichment (6-mer frequency, TF over GST control)"
same,binding signal,ELF4,"1.35 fold enrichment (6-mer frequency, TF over GST control)"
same,binding signal,ELK4,"1.31 fold enrichment (6-mer frequency, TF over GST control)"
same,binding signal,ETV2,"1.44 fold enrichment (6-mer frequency, TF over GST control)"
same,binding signal,ELF3,"1.53 fold enrichment (6-mer frequency, TF over GST control)"
same,binding signal,CRX,"1.07 fold enrichment (6-mer frequency, TF over GST control)"
same,binding signal,ETV1,"1.35 fold enrichment (6-mer frequency, TF over GST control)"
same,binding signal,ERF,"1.36 fold enrichment (6-mer frequency, TF over GST control)"
same,binding signal,ETV3L,"1.33 fold enrichment (6-mer frequency, TF over GST control)"
same,binding signal,ETS2,"1.28 fold enrichment (6-mer frequency, TF over GST control)"
same,binding signal,SPDEF,"1.21 fold enrichment (6-mer frequency, TF over GST control)"
same,binding signal,ETV7,"1.31 fold enrichment (6-mer frequency, TF over GST control)"
same,binding signal,ELF5,"1.29 fold enrichment (6-mer frequency, TF over GST control)"
same,binding signal,ETV3,"1.43 fold enrichment (6-mer frequency, TF over GST control)"
same,binding signal,ETV6,"1.32 fold enrichment (6-mer frequency, TF over GST control)"

# Reference: article PMC7862700, “An all-to-all approach to the identification of sequence-specific readers for epigenetic DNA modifications on cytosine”
